Only some compounds are listed: those with a hit (about 0.45% of all), similar ones and a draw of the others.
Mtb BioA inh: M. tuberculosis BioA enzyme inhibitors, primary screen, biochemical, plate reader, single point, HTS; 7,8-diaminopelargonic acid synthase BioA (Mycobacterium tuberculosis); purified M. tuberculosis BioA enzyme; inhibition, % at 9.99 µM; actives 0.096% (n = 360,000); in the data active = inhibition above about 40%
TcdB GH inh: TcdB glycohydrolase inhibitors, primary screen, biochemical, single point, plate reader; Toxin B (Clostridioides difficile), P18177; TcdB glycohydrolase enzymatic assay; inhibition, % at 9.99 µM; actives 0.24% (n = 350,000); AID 652162, 2013; in the data active = inhibition above about 10%
Yp Topo-I inh: Yersinia pestis topoisomerase I inhibitors, primary screen, biochemical, cleavage product accumulation, plate reader, single point; DNA topoisomerase I (Yersinia pestis CO92); Y. pestis Topo-I cleavage product accumulation; activity, % at 10 µM; actives 0.064% (n = 360,000); in the data active = activity above about 50%, passing the limit was not always enough
FadD28 binding: inhibitors of FadD28 bisubstrate probe binding, primary screen, biochemical, fluorescence polarization, single point. Mycobacterium tuberculosis FadD28 fatty-acid-AMP ligase. inhibition, % at 12.5 µM. actives 0.22% (n = 360,000). AID 588549, 2011; in the data active = inhibition above about 8.5%, passing the limit was not always enough
Active calls of the source: *; ? = inconclusive; / = not tested or not shown.

SMILES | Mtb BioA inh | TcdB GH inh | Yp Topo-I inh | FadD28 binding
CCNC(=O)C[C@@H]1C=C[C@H](NC(=O)C2CC2)[C@H](CO)O1 | -4 | 0 | / | /
O=C(CSc1ccc2nnc(-c3ccc(F)cc3)n2n1)N1CCOCC1 | 4 | 24* | 8 | -2
CCCCCNC(=O)c1ccc2c(=O)[nH]c3c(C(=O)NCC4CCCO4)sc(=S)n3c2c1 (configuration not stated) | 1 | / | 14 | 17*
COc1cccc(NC(=O)N[C@@H]2CC[C@@H](CC(=O)Nc3ccc(-c4ccccc4)cc3)O[C@H]2CO)c1 | 3 | -1 | / | /
CCc1c(C(=O)NCCc2cccc(C)c2)[nH]c(C)c1C(C)=O | 12 | 0 | 5 | -5
Cc1cccc(Cn2c(C(=O)OC(C)C)cc3c2ccn3C)c1 | -1 | / | 54* | 0
CC(C)C(=O)Nc1cccc(COc2ccc(CN(Cc3ccccc3)C(=O)OC(C)(C)C)cc2)c1 | 0 | 1 | 53* | 1
Cc1cc(C)c2c(=O)[nH]c(SCc3ccccc3)nc2n1 | / | 0 | -6 | -4
N#CC1=C(N)N(c2ccccc2)C(c2ccco2)C1(C#N)C#N (configuration not stated) | 2 | / | -7 | 15*
Cc1ccc(-c2nnc(SCC#CCOC(=O)c3cccs3)o2)cc1 | / | / | 56* | -2
Cc1nnc(SCC(=O)N2c3ccccc3C(C)(c3ccccc3)CC2(C)C)s1 (configuration not stated) | / | / | 59* | -5
O=C(Nc1nc2ccc(SC(F)F)cc2s1)c1ccc(NS(=O)(=O)c2ccc(F)c(F)c2)cc1 | 1 | 0 | 7 | 17*
COc1ccc(C2CC(c3ccccc3)=NN2C(=O)COC(=O)c2cccc(S(=O)(=O)N3CCOCC3)c2)cc1 (configuration not stated) | / | / | 60* | -1
CCN(CC)c1ccc(/C=c2\sc3nnc(-c4ccccc4Cl)n3c2=O)cc1 | -6 | / | 0 | 19*
C[C@@H]1CCCCO[C@@H](CN(C)S(=O)(=O)c2cccs2)[C@H](C)CN([C@@H](C)CO)C(=O)c2cc(NC(=O)c3ccccc3)ccc2O1 | -5 | / | / | /
N=C1CCC(=N)c2c1c(O)c1ccccc1c2O | / | / | 12 | 14*
Cc1ccc(-c2nc3ccc([N+](=O)[O-])cc3[nH]2)cc1 | / | 12* | -14 | -8
CCCn1c(=S)[nH]c2cc(OC)c(OC)cc2c1=O | -2 | 2 | -2 | -1
CC(=O)Nc1ccc(S(=O)(=O)Nc2nc3ccccc3nc2Nc2cccc(O)c2)cc1 | / | -5 | -13 | ?
O=C1c2oc3ccc(Cl)cc3c(=O)c2C(c2ccco2)N1CCN1CCOCC1 (configuration not stated) | 24 | -10 | 13 | -1
Cn1cnc(S(=O)(=O)N2C[C@H](O)COC[C@H]3O[C@H](CC(=O)NC4Cc5ccccc5C4)CC[C@@H]32)c1 | -2 | -1 | / | /
CCN(CC)CCNc1ccc(C)c2sc3ccc(O)cc3c(=O)c12 | / | 29* | -42 | 0
CO[C@H]1CN(C)C(=O)c2cc(NC(=O)Nc3ccc4c(c3)OCO4)ccc2OC[C@@H](C)NC[C@H]1C | 2 | 0 | / | /
COc1cc(/C=C2\SC(=S)N(C(C(=O)O)c3ccccc3)C2=O)cc(OC)c1OC (configuration not stated) | 0 | 0 | 17 | 0
COc1cc(/C=N/NC(=O)c2c(C)nc3ccc(Cl)cn23)cc(OC)c1OC | -2 | 13* | -1 | -1
SMILES | Mtb BioA inh | TcdB GH inh | Yp Topo-I inh | FadD28 binding
CCc1c(O)nc(SCC(=O)Nc2nc3ccccc3s2)n(C2CCCCC2)c1=O | 1 | 1 | -3 | 12*
COc1ccc(-n2c(-c3ccc(F)cc3)cnc2SCC(=O)NCc2ccco2)cc1 | / | / | 51* | -2
CNc1n[nH]c(=S)s1 | -1 | 24* | -6 | 0
O=c1ccc2[n+]([O-])c3ccc(O)cc3oc-2c1 | / | -3 | 396* | 98*
COc1ccc2[nH]c3c(=O)n(CCCCC(=O)NCCN4CCCC4)c(=S)[nH]c3c2c1 | 0 | 11* | -4 | -2
C[C@H](NC(=O)C[C@H]1C[C@@H]2c3cc(NC(=O)CN(C)C)ccc3O[C@@H]2[C@@H](CO)O1)c1ccccc1 | 0 | 0 | / | /
COc1cc(C(NC(C)=O)NC(C)=O)ccc1OCc1ccccc1 | / | / | -4 | -5
COc1ccc(S(=O)(=O)Nc2ccc3c(c2)C(=O)N([C@@H](C)CO)C[C@H](C)[C@@H](CN(C)Cc2ccncc2)OCCCC[C@@H](C)O3)cc1 | 1 | 1 | / | /
O=C(CSc1ccc(-c2nc3ccccc3[nH]2)cn1)Nc1ccc(S(=O)(=O)NC2CC2)cc1 | -4 | 1 | -4 | 33*
COc1cccc(S(=O)(=O)Nc2ccc3c(c2)OC[C@H](C)N(C(=O)Cc2cccnc2)C[C@@H](C)[C@@H](OC)CN(C)C3=O)c1 | -3 | / | / | /
COc1cccc(N=CC2=C(O)CC(C)(C)CC2=O)c1 | -5 | 1 | -8 | -1
C[n+]1c(-c2ccccc2)c2cc(N)ccc2c2ccc(N)cc21 | 34 | 2 | -16 | 13*
COc1ccccc1/C=N/NC(=O)CCSc1ccccc1 | 3 | -1 | 3 | -3
CCC(=O)N1[C@@H](CO)[C@@H]2c3ccccc3N(C(=O)NC(C)C)C[C@@H]21 | -5 | 0 | / | /
NS(=O)(=O)c1cccc(NS(=O)(=O)c2ccc(/C=C/C(=O)OCC(=O)c3ccccc3)cc2)c1 | -1 | 0 | 0 | 10*
O=C(C[C@H]1CC[C@H]2[C@@H](COC[C@H](O)CN2CC2CCCC2)O1)NCC1CC1 | / | -1 | / | /
COc1ccc(O)c(/C=N/n2c(-c3ccco3)csc2=Nc2cccnc2)c1 | / | / | 18 | 1
CCOC(=O)N1CCN(c2nc(-c3ccc(Cl)cc3)cs2)CC1 | / | / | 9 | -3
O=C(O)c1ccccc1-c1ccc(/C=c2\sc3nc4cc(Br)cnc4n3c2=O)o1 | 0 | / | -4 | 24*
COc1ccc(NC(=O)CSCC(=O)Nc2ccc(S(=O)(=O)N3CCCCC3)cc2)cc1 | 0 | 1 | 10 | 1
CCOc1ccc(N=CC2=C(O)CC(C)(C)CC2=O)cc1 | -3 | / | -3 | -3
Cc1ccc2c(c1)-c1c(cnn1CC(=O)N(Cc1ccco1)C1CCCCC1)CO2 | -2 | 1 | 30 | -4
C[C@@H]1CN([C@@H](C)CO)S(=O)(=O)c2ccc(-c3ccncc3)cc2O[C@@H]1CN(C)Cc1ccccc1 | -1 | 0 | / | /
COc1cc(/C=C(\C#N)C(=O)N2CCCCC2)ccc1O | 0 | 14* | 3 | -3
COc1cc(/C=N/n2c(-c3cc(C)[nH]n3)n[nH]c2=S)cc(OC)c1OC | 5 | 9 | 1 | -3
Cc1ccc2nc(Nc3nc(CSc4nnc(C)s4)cc(=O)[nH]3)nc(C)c2c1 | / | 2 | 58* | -2
COc1ccc(NC(=O)N(C)C[C@@H]2Oc3c(NS(=O)(=O)c4ccc(OC)cc4)cccc3C(=O)N([C@@H](C)CO)C[C@H]2C)cc1 | -2 | 1 | / | /
COc1cc(C(c2c(C(=O)O)[nH]c3ccccc23)c2c(C(=O)O)[nH]c3ccccc23)ccc1OCc1ccccc1 | 6 | 0 | 0 | 32*
Cc1noc(C)c1NC(=O)N(C)C[C@H]1Oc2ccc(NC(=O)Cc3cn(C)c4ccccc34)cc2CC(=O)N([C@@H](C)CO)C[C@@H]1C | -2 | -1 | / | /
CCc1ccc(Nc2nc(N)nc(CSc3nnnn3-c3ccccc3)n2)cc1 | -2 | / | 53* | -1
